From PubChem BioAssay
An excerpt weighted towards active compounds, which were near 0.33% of everything screened.
FXIIa single: blocks human coagulation factor XIIa activity | 33,000 tested, 0.2% active | purified human FXIIa, AMC substrate fluorescence, 2 h | inhibition, % at 10 µM | AID 701 | P00748; in the data active means inhibition above about 30%;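 further: 0% = enzyme with vehicle only and 100% = no enzyme blank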
FXIa single inh: inhibitors of human coagulation factor XIa; P03951; purified human FXIa, fluorogenic AMC substrate cleavage; inhibition, % at 10 µM; 33,000 tested, 0.3% active;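 active means inhibition above 40% in the primary screen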;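 further: 0% = enzyme without compound and 100% = blank wells lacking enzyme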
An asterisk follows results filed as active.

SMILES	FXIIa single	FXIa single inh
Cc1c(C=O)cnn1CCC(=O)O	1	-2
COc1ccc(-c2noc(CN(C(=O)c3cccs3)C(C)C)n2)cc1	3	4
O=C(Nc1nc2n(n1)C(c1ccc(Cl)cc1)CC(c1ccc(Cl)cc1)N2)c1ccco1 (centres undefined)	46*	-4
O=C(Oc1ccc(OC(=O)N2CCOCC2)cc1)c1ccccc1	1	6
O=C(CS(=O)(=O)c1c[nH]c2ccccc12)NC1CCCCC1	-18	-15
Cc1ccc(-c2csc(N3CCC(NS(=O)(=O)c4ccc5c(c4)OCCO5)CC3)n2)cc1	-12	59*
CCOC(=O)N1CCN(C/C(C)=C/c2ccccc2)CC1	31*	2
O=C(c1ccccn1)N(Cc1ccco1)C1(C(=O)NC2CCCC2)CCCCC1	-13	24
CCOC(=O)CN1C(=O)c2ccccc2C1=O	9	2
CCC(C)(C)n1nnnc1C(c1ccccn1)N1CCN(c2cccc(OC)c2)CC1 (centres undefined)	3	-6
Cc1cccc(NC(=O)c2snc3c(=O)[nH]cnc23)c1	-14	103*
Cc1cccc(NC(=O)C2NC(=O)CC2c2ccccc2)c1C (centres undefined)	3	3
COc1ccc2c(Cl)c(C(=O)NCCCn3ccnc3)sc2c1Cl	1	-7
Cc1ccc(OCc2nnc(SCC(=O)NC3CCCCC3)n2C)cc1	19	-8
O=C(Oc1nsnc1N1CCOCC1)c1ccccc1	63*	66*
COc1ccc(NC(=O)C(C/C=C(/C)Cl)C(C)=O)cc1 (centres undefined)	-9	0
O=C(Oc1cccc(-n2cnnn2)c1)c1ccco1	47*	45*
CCOC(=O)C1CCN(C(=O)c2cccnc2Cl)CC1	4	13
COc1cccc(NC(=O)C(NCC2CCCCC2)c2ccccc2)c1 (centres undefined)	3	-1
COc1ccc(CN2CC(C(=O)NCc3ccc4c(c3)OCO4)CC2=O)cc1 (centres undefined)	2	32
CC(C)c1nc2ccc(NC(=O)C3CCCCC3)cc2[nH]1	-16	104*
CC1CCCC(NC(=O)CSc2nnnn2C)C1C (centres undefined)	6	-2
O=C(O)Cn1c(SCc2cccc3ccccc23)nc2ccccc21	4	-1
COc1ccc(CC(=O)NCc2ccc3c(c2)OCO3)cc1	7	53*
O=c1c2cc(F)ccc2[nH]c(=S)n1CCCN1CCOCC1	0	-1
SMILES	FXIIa single	FXIa single inh
CN(CCOc1ccccc1)c1ccc(S(=O)(=O)N2CCCCC2)cn1	11	41*
O=C(NCc1ccccn1)c1cn(CCc2ccccc2)nn1	31*	3
CN(C)S(=O)(=O)c1ccc(S(=O)(=O)N2CCCC2)cc1	5	6
CNC(=O)COC(=O)c1[nH]c(C)c(C(C)=O)c1C	6	46*
O=C1N=C(c2ccccc2)S/C1=C\c1cccs1	46*	38
O=C(O)C[C@@H](O)C(=O)O	6	4
CCC(C)Sc1nc2ccccc2n1CC(=O)O (centres undefined)	5	-6
COc1cc(OC)cc(C(C(=O)NC2CCCCC2)N(C(=O)c2ccno2)c2ccccc2)c1 (centres undefined)	10	-3
CCN(CC)CCNC(=O)C(C)c1nn(C)c(=O)c2ccccc12 (centres undefined)	1	42*
CCOC(=O)N1CCN(CC(=O)Nc2ccc(C)cc2)CC1	2	4
Cn1c(=O)c2c(nc(SCC(=O)N(C3CCCCC3)C3CCCCC3)n2C)n(C)c1=O	6	1
COc1cc(C(N)=O)ccc1OCc1ccccc1	4	2
CCn1c(CNc2nc3ccccc3n2C(C)C)nc2ccccc21	-14	30
COC(=O)c1ccc(COc2ccc3c4c(c(=O)oc3c2)CCC4)o1	6	-2
Cc1ccc2cc3c(nc2c1)N(Cc1ccco1)CC3	2	-5
O=C(C1CCCCC1)N1CCCC(c2nc3c(nnn3Cc3ccccc3)c(=O)[nH]2)C1 (centres undefined)	-13	0
O=S(=O)(c1ccc(N2CCN(CCO)CC2)nc1)N1CCCCC1	3	0
Cc1ccc(CSc2nnc(-c3ccncc3)n2CC2CCCO2)cc1 (centres undefined)	3	6
O=C(Nc1ccc(-n2cnnn2)cc1)C1CCCCC1	4	5
Cc1ccc(C(=O)n2nnc3ccccc32)cc1	68*	97*
CC(C)(C)C(=O)NCCN1CCN(C(=O)C(C)(C)C)CC1	4	-5
O=C(c1ccccc1)N1CCCC(c2nc3c(nnn3Cc3ccccc3)c(=O)[nH]2)C1 (centres undefined)	37*	-2
COC(=O)C(Cc1c[nH]c2ccccc12)NC(C)=O (centres undefined)	-17	103*
Cn1nnnc1SCC(=O)N(C1CCCCC1)C1CCCCC1	-14	106*
CC(O)CNC(=O)c1ccc(-c2nn(C)c(=O)c3ccccc23)cc1 (centres undefined)	5	-2
SMILES	FXIIa single	FXIa single inh
CCCCn1ccnc1C(=O)c1cccc(S(=O)(=O)N2CC(C)CC(C)C2)c1 (centres undefined)	6	-8
Cc1cccc(N2CCN(CC(=O)Nc3ccc(-n4cnnn4)cc3)CC2)c1C	4	41*
CCOc1ccc(S(=O)(=O)Nc2ccccn2)c2ccccc12	0	-6
Cn1nc(-c2ccc(C(=O)Nc3cccc(Cl)c3)cc2)c2ccccc2c1=O	11	4
CCOc1ccc(C2C(C(=O)c3cccs3)=C(O)C(=O)N2CCCn2ccnc2)cc1 (centres undefined)	2	0
CCc1cccc(NC(=O)c2snc3c(=O)[nH]cnc23)c1	5	0
Cc1ccc(CN(c2ccc(C(=O)Nc3cccnc3)cc2)S(C)(=O)=O)cc1	5	9
Cc1cccc(NC(=O)CN(c2ccc(C(C)C)cc2)S(=O)(=O)c2c(C)nn(C)c2C)n1	-14	-16
Cc1c(O)ccc(C(=O)CN2C(=O)c3ccccc3C2=O)c1O	6	59*
O=C(CSc1nnc(-c2ccc(OC(F)F)cc2)o1)NCc1cccs1	6	-9
CC(C)(C)CC(C)(C)NC(=O)CSCC(=O)Nc1ccc2ccccc2c1	10	-1
Cc1cc(=O)n(CNC(=O)c2ccccc2)c(=S)[nH]1	-12	15
Cc1ccccc1NCCNc1ccccc1C	-2	-3
C=CCn1c(=O)c2c(nc(Br)n2Cc2ccccc2Cl)n(C)c1=O	3	46*
Cc1cc(C)cc(N(C(C)C(=O)NCCC2=CCCCC2)S(C)(=O)=O)c1 (centres undefined)	3	3
O=C(NC(C(=O)c1ccccc1)n1c(=O)cc[nH]c1=S)c1ccccc1 (centres undefined)	4	48*
CCOc1cccc(N(C(=O)Cc2cccs2)C(C(=O)NC2CCCCC2)c2cccn2C)c1 (centres undefined)	-11	1
Cn1c(SCC(=O)NC2CCCCC2)nnc1-c1cccc(N)c1	-13	40*
COc1ccc(-c2csc(NC(=O)C3CCCCN3S(=O)(=O)c3ccccc3)n2)cc1 (centres undefined)	2	-8
CCOC(=O)c1c(C)[nH]c(C)c1C(=O)CSc1nnc(-c2ccncc2)n1Cc1ccccc1	1	-7
COCCN=C1Sc2nc3c(C)cccc3cc2CN1Cc1ccco1	4	43*
